# In the library only some 12% were active in any assay of this set; here they are far more common.
# CHX counter: affects cycloheximide protein synthesis inhibition readout, counter-screen | cell reporter, cycloheximide protein synthesis inhibition counterscreen | max response, % | 12% of 300,000 active; in the data active = max response mostly above about 13%, no sharp cut-off; inactive = mostly below about 14%; note: read at 38.3 µM for the half of the compounds with a filed dose
# FMDV antiviral: blocks foot and mouth disease virus. FMDV antiviral cell-based qHTS. 1.2% of 410,000 active. Potency, µM (titrated, usually from 57.9 µM), most hits filed as inhibitors; calls by dose curve; tested in HEK293T cells; note: read-out not given here; nearly all actives have a fitted effect of over 45% in size
# Sm TGR inh: inhibitors of Schistosoma mansoni thioredoxin glutathione reductase; Q962Y6; purified TGR, DTNB reduction, TNB absorbance 405 nm; Potency, µM (titrated, usually from 114 µM), usual class: inhibitors; 3% of 360,000 active; active = well fitted inhibition curve with a large enough effect; inconclusive = small, poorly fitted or top-dose-only effect; inactive = no such curve, though single readings can be large or run the other way; note: nearly all actives have a fitted effect of over 60% in size
#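 Kinetic colorimetric format: TGR-catalysed, NADPH-driven DTNB reduction monitored via TNB absorbance. Enzyme dispensed at 20 nM; compound exposure 15 min at room temperature before reaction start.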
# Shiga inhibitor: blocks Shiga toxin action in Vero cells; Vero cells, Shiga toxin protein synthesis inhibition reporter; inhibition, % at 38.7 µM; 9.2% of 290,000 active; in the data active = inhibition mostly above about 28%, no sharp cut-off; inactive = mostly below about 43%
# A number is an active result; n = inactive; u = inconclusive; x = not tested or not shown; + = active, no number.
SMILES,CHX counter,FMDV antiviral,Sm TGR inh,Shiga inhibitor
CNC(=O)/C(C#N)=C\c1ccc(CNS(=O)(=O)c2ccccc2)o1,n,n,n,n
O=C(N1CCN(c2cccc(Cl)c2)CC1)C1(c2cccs2)CCOCC1,n,35.5µM,n,n
Cc1cc(C)cc(-n2c(-c3ccccc3)c(C)n3c4c(=O)n(C)c(=O)n(C)c4nc23)c1,x,n,n,x
CN(C)c1ccc(NC(=O)CSc2nnc(-c3ccco3)c(-c3ccco3)n2)cc1,n,n,35.5µM,n
N#Cc1c(Cl)nc(N/N=C/c2ccccc2)c(Cl)c1Cl,n,n,n,n
COc1ccc(S(=O)(=O)NNC(=O)c2ccc(-n3c(C)ccc3C)cc2)cc1,n,n,10µM,n
c1ccc(Nc2nc(CSc3ncn[nH]3)cs2)cc1,43.5,n,u,68.1
Cc1cc(C(=O)Nc2nnc(C3CCCCC3)s2)no1,n,n,n,n
CCCn1ccc2c(OCC(=O)Nc3cc(C)ccc3C)cccc2c1=O,x,n,n,x
COc1cc(OC)c(NC(=O)N2CCSc3ccccc32)cc1Cl,x,n,n,x
COc1ccc2c(c1)c1c(c(=O)n(Cc3ccccc3)c(=O)n1CC(=O)NCc1ccccc1Cl)n2C,x,n,n,x
O=C(Nc1ccc2c(c1)OCCO2)c1ccc(Cl)c([N+](=O)[O-])c1,56,u,n,+
Nc1nnc(N2CCCCCC2)s1,n,n,n,n
C=C1c2ccccc2O[C@H](C(=O)OCC)[C@@H]1C1CCCCC1 (tested in a mixture with another compound),n,x,x,n
Cc1ccc(NC(=O)Cc2noc3ccccc23)cc1,45.8,n,n,68.4
CC(C)(C)C(=O)NC(=S)Nc1ccc(C(F)(F)F)cc1,43,n,n,61
C/C(=C\c1ccccc1)C(=O)NCc1ccco1,35.6,n,n,65.8
COc1cc(-c2nnc(SCCOc3ccc(Cl)cc3C)o2)cc(OC)c1OC,x,n,n,x
CC(C)CCNC(=O)CN1C(=O)CCn2nc(-c3cn(C)c4ccccc34)cc21,x,n,n,x
Cn1c(=O)c2cn3c(c2n(C)c1=O)C(c1ccccc1)CC(c1ccccc1)=N3 (stereo not given),38.0,n,12.6µM,105.4
COc1ccc(C(=O)c2ccc([N+](=O)[O-])cc2Cl)cc1,n,n,13µM,n
Fc1ccccc1C1CCN(Cc2nc(CC3CC3)no2)C1 (stereo not given),27.6,n,u,75.1
COc1ccccc1CNS(=O)(=O)c1ccc2c(c1)NC(=O)C(C)C(=O)N2 (stereo not given),x,n,n,x
O=C(/C=C/c1ccc([N+](=O)[O-])cc1)NCc1ccccn1,n,n,n,n
COc1cc(C(=O)N/N=C/C2CC=CCC2)cc(OC)c1OC (stereo not given),n,n,n,n
SMILES,CHX counter,FMDV antiviral,Sm TGR inh,Shiga inhibitor
CCC(=O)NC(=S)Nc1cccc(NC(=O)CC)c1,n,n,n,n
NC1=NC(=O)/C(=C\c2cccs2)S1,n,n,n,n
N#CC1=C(N)Oc2c(ccc3ccccc23)C1c1cccs1 (stereo not given),23,n,35µM,48
CCOC(=O)C(=O)Nc1nnc2n1CCS2,x,n,n,x
COc1ccc(-c2csc(NC(=O)c3cc(C)oc3C)n2)cc1OC,n,u,n,n
CSc1ncccc1C(=O)OCC(=O)c1ccccc1Br,n,n,n,n
CCOC(=O)c1sc(NC(=O)Cc2ccc(F)cc2)nc1C,29,n,n,n
CCOC(=O)c1cc(-c2ccccc2)nn1Cc1ccccc1,x,n,n,x
COC(=O)C1CCCCN1Cc1ccc2c(c1)CN(C(=O)c1ccc(F)cc1)CCO2 (stereo not given),x,n,x,x
O=C(C[n+]1ccc(C(=O)N/N=C/c2ccc(Cl)cc2Cl)cc1)c1ccccc1,n,x,n,n
O=c1oc2ccccc2cc1-c1csc(Cc2nc(-c3ccc(Br)cc3)cs2)n1,n,n,n,n
Cc1ccc(C2CC(=O)N3CN(c4ccc(Br)cc4)CSC3=C2C#N)o1 (stereo not given),n,n,28µM,n
CC1CC(C)CN(S(=O)(=O)c2ccc(C(=O)Nc3sccc3C(N)=O)cc2)C1 (stereo not given),n,n,n,n
Cc1cccc(CNC(=O)C2CCN(c3nn4cc(-c5ccc(F)cc5)nc4s3)CC2)c1,x,n,n,x
Cc1cc(C)c(S(=O)(=O)/N=C2\C=C(Nc3ccc(C(=O)O)cc3)C(=O)c3ccccc32)c(C)c1,n,u,u,n
COc1ccc(CNC(=O)C2CCN(C(=O)c3csc(Nc4ccc(C)cc4)n3)CC2)cc1,n,25µM,n,n
COc1ccc(CCNC(=O)CCCn2c(=O)c3ccccc3n(CC(=O)Nc3ccc(C)cc3Cl)c2=O)cc1OC,x,n,n,x
COC(=O)c1ccccc1NC(=O)CN1C(=O)COc2ccc(Cl)cc21,x,n,n,x
